By inhibition is commonly meant the drop in the measured response relative to a control, in per cent.

Structures are written as SMILES. This is one part of the list. Values without a mark were called inactive.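 Rule for the calls: active = mean inhibition over triplicates above a set limit taken from the primary EBNA-1 screen (cut at about 37% in these data); inactive = the rest.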

The target of the test is Lytic switch protein BZLF1 (Epstein-Barr virus (strain B95-8)) (UniProt P03206). Kind of test: blockers of Zta binding to ZRE DNA – biochemical, fluorescence polarization, triplicate, counter-screen for EBNA-1 inhibitor project (AID 2328).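 Note: purified full length Zta protein with Cy5 labeled ZRE DNA probe; 0% = Zta with DMSO and 100% = wells lacking Zta protein; inhibitors lower polarization by freeing the labeled DNA probe.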 The settings on record: Cy5 fluorescence polarization, at 11.1 µM, stronger effect = higher value.
Chain of Lytic switch protein BZLF1 (Epstein-Barr virus (strain B95-8)) (P03206 whole entry, looked up): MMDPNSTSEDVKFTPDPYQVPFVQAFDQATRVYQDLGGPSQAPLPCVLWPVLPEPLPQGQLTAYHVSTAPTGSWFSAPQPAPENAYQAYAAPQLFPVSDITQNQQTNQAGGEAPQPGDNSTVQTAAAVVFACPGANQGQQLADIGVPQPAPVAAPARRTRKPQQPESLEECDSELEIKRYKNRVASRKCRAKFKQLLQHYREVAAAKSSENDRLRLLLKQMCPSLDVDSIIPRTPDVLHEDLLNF
With `COC(=O)CSc1nc(C)c2ccc(OC)cc2n1`, the inhibition was -0.69%.

Turning to `O=C(COc1ccc(/C=N/NC(=O)c2ccc(O)cc2)cc1)Nc1ccc([N+](=O)[O-])cc1`, the inhibition is 31.8%.

Consider `Cc1[nH]n(C(N)=S)c(=O)c1N=Nc1ccc(Cl)cc1Cl`, for which the inhibition was -7.48%.

For `COc1ccc(CCNC(=S)N2CCN(S(=O)(=O)c3ccc(F)cc3)CC2)cc1`, the inhibition is -0.49%.

With `COc1ccc(CNc2nc3c(c(=O)[nH]c(=O)n3C)n2Cc2ccccc2)cc1`, the inhibition was -15.5%.

For `CCOc1ccc(C(=O)NC(=S)Nc2ccc(NC(=O)C(C)C)cc2)cc1[N+](=O)[O-]`, the inhibition is -3.36%.

Turning to `Cc1ccc(-c2nn(-c3ccccc3)cc2/C=C2\SC(=S)N(CCCCCC(=O)O)C2=O)o1`, the inhibition is 5.22%.

With `Nc1ccc(S(=O)(=O)Nc2nccc(/C=C/c3ccc(Br)s3)n2)cc1`, the inhibition is -3.48%.

Consider `Cc1cccc(NC(=O)Cn2c(=O)n(Cc3ccccc3)c(=O)c3c(C)c(C)sc32)c1`, for which the inhibition was -8.61%.

For the compound `N#Cc1ccc(N2Cc3ccccc3/C2=N/C(=O)Nc2ccc(Cl)cc2)cc1`, the inhibition is -9.43%.

For `Cc1cccc(N(CC(=O)Nc2ccc(-c3nc4ccc(C)cc4s3)cc2)S(C)(=O)=O)c1`, the inhibition is 13.4%.

For the compound `Nc1nnc(SCC(=O)Nc2ccc3nc(SCC(=O)Nc4ccccc4)sc3c2)s1`, the inhibition is 8.16%.

Consider `COc1ccc(NC(=O)NCc2ccc3c(c2)OCO3)c(OC)c1`, for which the inhibition was -15.6%.

For the compound `Cc1ccc(O)c(/C=N/NC(=O)COc2ccc3c(C)cc(=O)oc3c2)c1`, the inhibition is -17%.

The values are drawn from PubChem BioAssay AID2328 (The Scripps Research Institute Molecular Screening Center, 2010).
